Source: PubChem BioAssay (Tox21)
“And” between values parts separate entries of the source, which are not always exact repeats. Identical values can stand only once. Records with an inconclusive call do not appear. The source made the active and inactive calls. Unless noted, the call rests on the fitted dose curve; in most records, active means well fitted curve in the direction sought with a large enough effect in the repeat runs; inconclusive means weak or mixed curves; inactive means no such curve, though single readings can be large; an effect the other way counts as inactive or inconclusive. Positions of bridges follow the written chain, without caps; N, C: chain ends. Non-standard residues stand in square brackets, D forms with d. Residues, ends and D or L forms follow the SMILES beside them. *: point of attachment. X2 = CC[C@H](C)CCCCC(=O)*; Orn = NCCC[C@H](N)C(=O)O; Dab = NCC[C@H](N)C(=O)O; Mpa = O=C(O)CCS

Experiments:
[1] = qHTS assay to identify small molecule antagonists of the thyroid receptor (TR) signaling pathway - cell viability counter screen (AID 743064); further: nearly all actives have a fitted effect of over 50% in size; further: potency means the concentration at half of the fitted maximal effect
In short: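 Same-well viability check: GH3.TRE-Luc cells stimulated with 1 nM T3 alongside test compound for 23.5 h, followed by CellTiter-Fluor fluorescence.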

[2] = qHTS assay to identify small molecule antagonists of the thyroid receptor (TR) signaling pathway (AID 743065); further: nearly all actives have a fitted effect of over 55% in size; further: potency means the concentration at half of the fitted maximal effect
In short: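 Antagonism measured as loss of luciferase signal in GH3 cells stably carrying a TRE-luciferase reporter, co-treated with compound and T3 (1 nM final) for 23.5 h at 37 C. Viability was read in the same well by CellTiter-Fluor.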

[3] = test system: thyroid hormone receptor (rat, GH3 cells); assay: qHTS assay to identify small molecule agonists of the thyroid receptor (TR) signaling pathway (AID 743066; calls by dose curve)
[4] = target: Estrogen receptor (Homo sapiens) (UniProt P03372); assay: qHTS assay to identify small molecule antagonists of the estrogen receptor alpha (ER-alpha) signaling pathway (AID 743069; active means well fitted curve in the direction sought with a large enough effect in the signal ratio in the repeat runs, not every such curve was filed as active; the % refers to the signal ratio)
In short: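 Fluorescence intensity from a beta-lactamase FRET substrate served as the read-out. Cells: HEK293 with stably integrated ER-alpha-UAS-bla reporter. Agonist 17beta-estradiol was co-added with compounds; incubation 18 hr at 37C, substrate 2 hr at room temperature.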

[5] = qHTS assay to identify small molecule antagonists of the estrogen receptor alpha (ER-alpha) signaling pathway - cell viability counter screen (AID 743074; calls by dose curve; further: nearly all actives have a fitted effect of over 45% in size)
[6] = target: Estrogen receptor (Homo sapiens) (UniProt P03372); assay: qHTS assay to identify small molecule agonists of the estrogen receptor alpha (ER-alpha) signaling pathway (AID 743075; calls by dose curve)
[7] = target: Estrogen receptor (Homo sapiens) (UniProt P03372); assay: qHTS assay to identify small molecule agonists of the estrogen receptor alpha (ER-alpha) signaling pathway using the BG1 cell line (AID 743079); settings: BG1Luc4E2 cells, ERE-luciferase agonist, 22 h; activation: at 70.3 µM (top of the series); further: nearly all actives have a fitted effect of over 20% in size; further: potency means the concentration at half of the fitted maximal effect
[8] = qHTS assay to identify small molecule antagonists of the estrogen receptor alpha (ER-alpha) signaling pathway using the BG1 cell line (AID 743080; calls by dose curve;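 further: BG1 cells stimulated with 17beta-estradiol alongside compound; nearly all actives have a fitted effect of over 25% in size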)
In short: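 After 5 days in phenol-red-free 10% charcoal-stripped FBS medium, BG1-Luc-4E2 cells were seeded, left 24 h at 37 C, co-treated with compounds and 17beta-estradiol for 21.5 h, then assayed for viability and luciferase.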

[9] = qHTS assay to identify small molecule antagonists of the estrogen receptor alpha (ER-alpha) signaling pathway using the BG1 cell line - cell viability counter screen (AID 743081);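 further: compound given together with 17beta-estradiol as the ER stimulus; nearly all actives have a fitted effect of over 45% in size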
[10] = target: Aromatase (Homo sapiens) (UniProt P11511); assay: qHTS assay to identify aromatase inhibitors (AID 743083); further: nearly all actives have a fitted effect of over 55% in size

Measured: Potency

Estrogen receptor (Homo sapiens), sequence (P03372 whole entry, looked up): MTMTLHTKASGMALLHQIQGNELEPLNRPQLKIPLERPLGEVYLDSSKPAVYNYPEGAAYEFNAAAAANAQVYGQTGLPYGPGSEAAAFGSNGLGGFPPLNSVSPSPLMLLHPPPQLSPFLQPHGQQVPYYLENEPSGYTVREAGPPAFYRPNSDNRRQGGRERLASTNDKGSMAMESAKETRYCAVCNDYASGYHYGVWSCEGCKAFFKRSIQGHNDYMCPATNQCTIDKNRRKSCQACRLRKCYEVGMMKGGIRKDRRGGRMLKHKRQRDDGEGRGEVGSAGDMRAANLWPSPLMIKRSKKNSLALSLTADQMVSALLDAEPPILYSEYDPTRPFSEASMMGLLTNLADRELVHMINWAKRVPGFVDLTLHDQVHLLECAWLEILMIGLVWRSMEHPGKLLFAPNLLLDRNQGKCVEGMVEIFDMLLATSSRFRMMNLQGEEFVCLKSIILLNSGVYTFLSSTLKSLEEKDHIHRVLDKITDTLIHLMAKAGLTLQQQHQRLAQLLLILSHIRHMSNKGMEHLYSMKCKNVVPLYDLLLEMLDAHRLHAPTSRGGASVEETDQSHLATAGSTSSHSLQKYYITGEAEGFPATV
Aromatase (Homo sapiens), sequence (P11511 whole entry, looked up): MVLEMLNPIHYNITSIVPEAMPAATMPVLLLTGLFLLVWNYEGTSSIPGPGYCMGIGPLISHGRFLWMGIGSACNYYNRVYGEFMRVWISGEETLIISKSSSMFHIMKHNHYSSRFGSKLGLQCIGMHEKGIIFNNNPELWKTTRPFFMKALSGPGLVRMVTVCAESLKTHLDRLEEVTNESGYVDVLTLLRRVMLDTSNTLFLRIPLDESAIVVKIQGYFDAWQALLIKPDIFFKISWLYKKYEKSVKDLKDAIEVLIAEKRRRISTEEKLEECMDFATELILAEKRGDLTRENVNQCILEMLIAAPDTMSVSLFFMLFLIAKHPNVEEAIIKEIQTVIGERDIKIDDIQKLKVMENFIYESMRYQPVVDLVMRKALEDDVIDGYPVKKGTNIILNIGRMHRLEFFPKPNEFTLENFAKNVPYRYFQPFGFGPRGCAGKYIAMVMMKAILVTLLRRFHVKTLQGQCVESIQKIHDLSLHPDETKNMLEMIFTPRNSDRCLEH

COc1ccc2c(c1)N(C[C@H](C)CN(C)C)c1ccccc1S2
active: [1] 4.52 µM | [2] 10.1 µM
not listed: [10]
inactive: all other assays above

CC[C@H](CC[C@@H](C)[C@H]1CC[C@H]2[C@@H]3CC=C4C[C@@H](O)CC[C@]4(C)[C@H]3CC[C@]12C)C(C)C
inactive: all assays above

C[C@@H]1C/C=C/C=C/C=C/C=C/[C@H](O[C@@H]2O[C@H](C)[C@@H](O)[C@H](N)[C@@H]2O)C[C@@H]2O[C@](O)(C[C@@H](O)C[C@H]3O[C@@H]3/C=C/C(=O)O1)C[C@H](O)[C@H]2C(=O)O
inactive: all assays above

CCN1C(=O)NC(c2ccccc2)C1=O (centres undefined)
inactive: all assays above

CC[C@H](C)CCCCC(=O)N[C@@H](CCN)C(=O)N[C@H](C(=O)N[C@@H](CCN)C(=O)N[C@H]1CCNC(=O)[C@@H]([C@H](C)O)NC(=O)[C@H](CCN)NC(=O)[C@H](CCN)NC(=O)[C@H](CC(C)C)NC(=O)[C@@H](CC(C)C)NC(=O)[C@H](CCN)NC1=O)[C@@H](C)O (X2-[Dab]T[Dab][Dab][Dab][dL]L[Dab][Dab][dT]; lactam 4-C)
inactive: all assays above

CC(C)(CO)[C@@H](O)C(=O)NCCC(=O)NCCSSCCNC(=O)CCNC(=O)[C@H](O)C(C)(C)CO
inactive: all assays above

CN[C@@H]1[C@@H](O)[C@@H](O[C@@H]2[C@@H](O)[C@H](O[C@H]3O[C@H](CN)[C@@H](O)[C@H](O)[C@H]3O)[C@@H](N)C[C@H]2NC(=O)C(O)CN)OC[C@]1(C)O (some centres undefined)
inactive: all assays above

CC(C)CN(C[C@@H](OP(=O)(O)O)[C@H](Cc1ccccc1)NC(=O)O[C@H]1CCOC1)S(=O)(=O)c1ccc(N)cc1
inactive: all assays above

COc1cc2c(cc1OC)CC(=O)N(CCCN(C)C[C@H]1Cc3cc(OC)c(OC)cc31)CC2
inactive: all assays above

CN1c2c(nc(N)[nH]c2=O)NCC1CNc1ccc(C(=O)NC(CCC(=O)O)C(=O)O)cc1 (centres undefined)
inactive: all assays above

NS(=O)(=O)c1cc2c(cc1Cl)NC(Cc1ccccc1)NS2(=O)=O (centres undefined)
inactive: all assays above

O=S(=O)(O)CCCS(=O)(=O)O
inactive: all assays above

C[C@H](N)C(=O)N[C@@H](C)P(=O)(O)O
inactive: all assays above

CC(=O)O[C@H]1C[C@@]2(C)[C@@H](C[C@@H](O)[C@H]3[C@@]4(C)CC[C@@H](O)[C@@H](C)[C@@H]4CC[C@@]32C)/C1=C(\CCC=C(C)C)C(=O)O
inactive: all assays above

CCOC(=O)[C@H](CS)NCCN[C@@H](CS)C(=O)OCC
inactive: all assays above

CC(C)CN(C[C@@H](O)[C@H](Cc1ccccc1)NC(=O)O[C@H]1CO[C@H]2OCC[C@H]21)S(=O)(=O)c1ccc(N)cc1
inactive: all assays above

CCOC(=O)[C@@H](N)CS
active: [7] 29.8 µM
inactive: all other assays above

CO/N=C(\C(=O)N[C@@H]1C(=O)N2C(C(=O)O)=C(CSc3nnnn3C)CS[C@H]12)c1csc(N)n1
inactive: all assays above

NCCC(=O)[N-][C@@H](Cc1cnc[nH]1)C(=O)O.[Zn]
inactive: all assays above

O=C(Cc1cccs1)N[C@@H]1C(=O)N2C(C(=O)[O-])=C(C[n+]3ccccc3)CS[C@H]12
inactive: all assays above

CC(Oc1ccccc1)C(=O)N[C@@H]1C(=O)N2[C@@H]1SC(C)(C)[C@@H]2C(=O)O (some centres undefined)
inactive: all assays above

O=C(O)c1ccc(NC(=O)[C@H](Cc2ccc(O)cc2)NC(=O)c2ccccc2)cc1
inactive: all assays above

CCOc1ccc(C[C@H]2NC(=O)CCSSC[C@@H](C(=O)N3CCC[C@H]3C(=O)N[C@@H](CCCN)C(=O)NCC(N)=O)NC(=O)[C@H](CC(N)=O)NC(=O)[C@H]([C@@H](C)O)NC(=O)[C@H]([C@@H](C)CC)NC2=O)cc1 ([Mpa][dY](Et)ITNCP[Orn]G-NH2; disulfide 1-6)
inactive: all assays above

CN1[C@@H]2CC[C@H]1CC(OC(c1ccccc1)c1ccccc1)C2 (some centres undefined)
active: [1] 16.8 µM and 26.6 µM | [2] 13.3 µM and 23.7 µM and 11.9 µM
inactive: all other assays above

Cn1nnnc1SCC1=C(C(=O)O)N2C(=O)[C@@H](NC(=O)[C@H](OC=O)c3ccccc3)[C@H]2SC1
inactive: all assays above

CC(C)[C@@H](N)C(=O)O
inactive: all assays above

C[N@+]12CCCC[C@@H]1CCC(=C(c1cccs1)c1cccs1)C2
inactive: all assays above

CC[C@H]1NC(=O)[C@@H](NC(=O)c2ncccc2O)[C@@H](C)OC(=O)[C@H](c2ccccc2)NC(=O)[C@@H]2CC(=O)CCN2C(=O)[C@H](Cc2ccccc2)N(C)C(=O)[C@@H]2CCCN2C1=O
inactive: all assays above

OC[C@H]1O[C@@H](n2cnc3c2NC=NC[C@H]3O)C[C@@H]1O
inactive: all assays above

[O]=[Bi][O]C(=O)[O][Bi]=[O]
inactive: all assays above

CO/N=C(\C(=O)N[C@@H]1C(=O)N2C(C(=O)O)=CCS[C@H]12)c1csc(N)n1
inactive: all assays above

O=P(O)(O)OC(CO)CO
inactive: all assays above

O=C(OCCO)c1ccccc1O
inactive: all assays above

O=S(O)CNc1ccc(S(=O)(=O)c2ccc(NCS(=O)O)cc2)cc1
inactive: all assays above

CCC(C)[C@@H](N)C(=O)O (some centres undefined)
inactive: all assays above

CC(=O)N[C@@H](C=O)[C@@H](O)[C@H](O)[C@H](O)CO
inactive: all assays above

CC(=O)O[C@H]1C[C@@H]2CC[C@@H]3[C@H](CC[C@@]4(C)[C@H]3C[C@H](N3CC[N+](C)(C)CC3)[C@@H]4OC(C)=O)[C@@]2(C)C[C@@H]1N1CC[N+](C)(C)CC1
inactive: all assays above
